# Data as given in article PMC4336329 (PLoS ONE, 2015).
# The campaign covered roughly 310,000 compounds. About 14,000 (4.5%) showed an effect of 50% or more. The effect is printed as a negative number. Only a selection was taken, and strong results are over-represented in it overall.
# Target: human ether-à-go-go-related gene (hERG) potassium channel (human, UniProt Q12809)
# Test: primary screen, population patch clamp on CHO cells stably expressing hERG; higher = less effect of the substance
# 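Also: peak tail current of the secondary pulse compared with the same well before compound.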
# Chain of human ether-à-go-go-related gene (hERG) potassium channel (Q12809 whole entry, looked up): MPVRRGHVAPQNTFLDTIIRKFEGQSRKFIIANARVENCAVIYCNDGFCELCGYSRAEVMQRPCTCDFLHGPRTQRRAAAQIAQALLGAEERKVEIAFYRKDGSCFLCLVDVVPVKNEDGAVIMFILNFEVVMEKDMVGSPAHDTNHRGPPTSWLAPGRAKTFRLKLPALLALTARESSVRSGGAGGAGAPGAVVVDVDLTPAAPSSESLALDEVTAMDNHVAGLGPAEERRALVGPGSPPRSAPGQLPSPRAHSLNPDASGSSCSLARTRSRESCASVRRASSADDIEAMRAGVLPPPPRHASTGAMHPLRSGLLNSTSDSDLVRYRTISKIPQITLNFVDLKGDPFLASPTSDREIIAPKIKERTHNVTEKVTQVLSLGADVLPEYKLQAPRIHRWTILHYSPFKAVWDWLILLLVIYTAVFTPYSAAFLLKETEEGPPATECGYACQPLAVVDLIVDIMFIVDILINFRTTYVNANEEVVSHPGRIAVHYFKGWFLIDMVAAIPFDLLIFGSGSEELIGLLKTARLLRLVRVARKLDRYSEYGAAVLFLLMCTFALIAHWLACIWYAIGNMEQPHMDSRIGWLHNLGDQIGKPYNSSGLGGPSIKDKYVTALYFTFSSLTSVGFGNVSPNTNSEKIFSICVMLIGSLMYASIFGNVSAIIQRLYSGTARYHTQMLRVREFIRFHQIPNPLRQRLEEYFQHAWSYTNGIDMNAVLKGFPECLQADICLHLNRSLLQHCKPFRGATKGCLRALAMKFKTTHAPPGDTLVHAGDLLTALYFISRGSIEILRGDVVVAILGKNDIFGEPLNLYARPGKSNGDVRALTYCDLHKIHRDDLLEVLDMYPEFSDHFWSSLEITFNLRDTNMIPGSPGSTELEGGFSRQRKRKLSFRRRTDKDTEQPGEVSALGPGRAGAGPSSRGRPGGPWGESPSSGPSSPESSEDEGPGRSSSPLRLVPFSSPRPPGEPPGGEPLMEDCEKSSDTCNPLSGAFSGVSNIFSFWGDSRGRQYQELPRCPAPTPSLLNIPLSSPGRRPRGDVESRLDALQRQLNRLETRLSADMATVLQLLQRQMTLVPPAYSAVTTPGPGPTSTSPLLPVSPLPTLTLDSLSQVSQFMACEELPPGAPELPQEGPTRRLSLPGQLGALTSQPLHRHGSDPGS
row,Structure (SMILES),"hERG current change (%, negative = inhibition) at 10uM [%]"
1,CCOC(=O)c1cnc2c(Cl)c(Cl)ccc2c1N1CCN(C)CC1.Cl,-55.5
2,Cc1c(CCOC(=O)CC23CC4CC(CC(C)(C4)C2)C3)sc[n+]1Cc1ccc([N+](=O)[O-])cc1.[Br-],-87.8
3,COC(=O)c1ccc(NC(=O)CCN2CCN(Cc3ccccc3)CC2)cc1,-58.6
4,Nc1nc(COC(=O)C2CC(=O)N(CCc3ccccc3)C2)nc(Nc2ccccc2)n1 (centres unmarked),-52.2
5,O=C(NCc1ccc(F)cc1)NC(=O)c1ccc(Cl)cc1,8.5
6,COc1ccc(S(=O)(=O)NCc2ccccn2)cc1NC(=O)c1ccc(C)cc1,-16.5
7,Cc1ccc(C)c(NC(=O)COC(=O)Cn2c(C)csc2=O)c1,6.84
8,Cn1c(CCn2ccccc2=O)nc2cc(NC(=O)COc3ccccc3)ccc21,-40.6
9,CCn1c(SCC(=O)Nc2oc(-c3ccccc3)c(-c3ccccc3)c2C#N)nnc1-c1ccncc1,-68.2
10,N/C(=N\OC(=O)/C=C/c1ccccc1)c1ccncc1,-52.3
11,CC(C)=NN/C(N)=N/C(=S)Nc1ccc(C)cc1,-3.24
12,O=C(c1cc(-c2ccccc2Cl)nc2ccccc12)N1CCC1,-12.4
13,Cc1ccc(NC(=O)C(C)OC(=O)CCNS(=O)(=O)c2ccc(C)cc2)cc1 (centres unmarked),-16.5
14,CCn1cnc2cc(NCc3ccncc3)ccc21,6.89
15,O=C(CN1CCN(CC(=O)Nc2cccc(F)c2)CC1)NCC1(N2CCOCC2)CCCCC1,-27
16,O=C(CN(Cc1ccco1)C(=O)c1ccccc1F)Nc1ccccc1C(F)(F)F,2.3
17,c1ccc2c(NCC3CCCO3)nc(-c3ccncc3)nc2c1 (centres unmarked),-14.6
18,CCn1c(CNC(=O)c2ccc(OC)c(OC)c2)nnc1SCC(=O)Nc1ccccc1,-21.5
19,O=C(c1nc2ccccn2c1CNCCCn1ncc2ccccc21)N1CCCC1,-37.7
20,COc1ccc(Nc2nc(-c3sc(N)nc3C)cs2)cc1,8.32
21,O=C(COc1ccccc1)N(Cc1cc2ccccc2[nH]c1=O)CC1CCCO1 (centres unmarked),-1.24
22,O=C(COc1ccccc1O)Nc1ccc(Cl)cc1,5.23
23,O=C(O)C(=O)O.c1ccc(-c2ccccc2OCCCN2CCCC2)cc1,-65

row,Structure (SMILES),"hERG current change (%, negative = inhibition) at 10uM [%]"
1,O=C(c1[nH]ncc1-c1cccc(Br)c1)C1CO1 (centres unmarked),3.39
2,COCCNC(=O)[C@@]1(Cc2ccccc2)C=C[C@@H](C)N1C(C)=O,11.5
3,CC1CCCC(NC(=O)COC(=O)Cc2c[nH]c3ccccc23)C1C (centres unmarked),-14
4,Cc1cc(OCC(=O)N2CCCC2)ccc1Cl,-0.71
5,Cc1cc(C(=O)c2ccc3ccccc3c2)c(C)o1,2.09
6,N#CCC(=O)Nc1nc(-c2ccc3c(c2)OCCO3)cs1,13.1
7,CSCC[C@H](NC(=O)OC(C)(C)C)c1nnc(SCc2cccc(F)c2)o1,-30.3
8,O=C(c1cccs1)N(Cc1cccc(Cl)c1)C1CCS(=O)(=O)C1 (centres unmarked),-52
9,COc1ccc2cc(CCNC(=O)c3ccc(Br)o3)c(=O)[nH]c2c1,-9.51
10,CCCC(c1nnnn1CCc1ccccc1)N1CCN(C2CCCC2)CC1 (centres unmarked),-48.9
11,CSCC[C@H](NC(=O)OC(C)(C)C)c1nnc(SCc2ccc(F)cc2)o1,-46.2
12,CCc1nnc(NC(=O)CSc2nnc(-c3ccco3)n2CC)s1,13.7
13,CCOc1ccc(Nc2oc(-c3ccc(Cl)cc3)nc2C#N)cc1,9.08
14,Fc1ccc(CN2CCCN(Cc3nc(-c4ccc5c(c4)OCO5)no3)CC2)cc1,-62.2
15,O=C(CN1C(=O)NC2(CCCC2)C1=O)OCc1ccc(Cl)cc1Cl,-20.9
16,CCOC(=O)N1CCC(N2CCN(S(=O)(=O)c3ccc(C)cc3)CC2)CC1.O=C(O)C(=O)O,-19.1
17,COCCOc1ccc(C(F)(F)F)cc1NC(=O)c1ccccc1,-10.9
18,O=C1CCC(C(=O)N2CCC(O)CC2)CN1CCc1ccc(Cl)cc1 (centres unmarked),1.38
19,COc1ccc2cc(C(=O)C3CCCN(Cc4cnc(C)s4)C3)ccc2c1 (centres unmarked),-28.8
20,Cc1cc(C)n(-c2ccc(C(=O)OCC(=O)Nc3ccc([N+](=O)[O-])cc3)cc2)n1,-10.6
21,Cc1oc(-c2cccs2)nc1CN1CCN(CCC(C)C)C(CCO)C1 (centres unmarked),-27.6
22,c1ccc(-c2[nH]ncc2-c2nc3ccccc3[nH]2)cc1,-11
23,Cn1c(CCNC(=O)c2ccco2)nc2cc(NS(=O)(=O)c3ccc(Cl)cc3)ccc21,-65.2

row,Structure (SMILES),"hERG current change (%, negative = inhibition) at 10uM [%]"
1,Cn1c(-c2ccc3c(c2)OCO3)cnc1N,-16.5
2,N=C1N(/N=C/c2ccccc2)C(=Nc2ccccc2)C(=S)N1c1ccccc1,2.03
3,COc1ccc(OCC(=O)Nc2ccc(C(=O)Nc3ccccc3C(=O)O)cc2)cc1,23.2
4,COc1ccccc1N(CC(=O)NCCSCc1ccccc1)S(C)(=O)=O,4.03
5,CN(C)C(=O)N1CCCC(C(=O)NCc2cccs2)C1 (centres unmarked),1.62
6,CCC1C(=O)N=C(SCC(=O)Nc2ccc(C)cc2)N(c2ccccc2)C1=O (centres unmarked),19.4
7,Cc1ccc(CSCC(=O)NCCc2ccccc2)cc1,-3.13
8,O=C(c1cccc(F)c1F)N1CCCC1,24.7
9,CCN1CCC(CNCc2cn(-c3ccc(OC)cc3)nc2-c2ccccc2Cl)C1 (centres unmarked),-9.43
10,CN(C)CCCN(C(=O)/C=C/c1cccs1)c1nc2ccc(F)cc2s1.Cl,-41
11,COc1cc([N+](=O)[O-])ccc1NC(=O)NCc1ccccn1,11.7
12,O=C(O)CCSc1nnc(SCC(=O)NCC(F)(F)F)s1,7.55
13,COC(=O)Cc1c[nH]c2cccc(OCC(O)CN(Cc3ccc([N+](=O)[O-])cc3)C(C)(C)C)c12.Cl (centres unmarked),-4.66
14,CCN1CCC(Nc2ccnc3cc(Cl)ccc23)CC1,-40.5
15,CCCCN(CCCC)CCCN1CC(=O)N2[C@@H](Cc3c([nH]c4ccccc34)C2(C)C)C1=O,-73.2
16,CCN1C(=O)CC(N2CCN(c3ccc(Cl)cc3)CC2)C1=O (centres unmarked),-14
17,CSC(=Nc1ccc(Cl)cc1)N[n+]1ccccc1.[I-],-58.8
18,C=CCn1c(NCc2ccco2)nc2ccccc21,-8.07
19,Cl.Nc1nonc1C(=O)NCCNCc1ccccc1OCc1ccc(F)cc1,-65.9
20,CCOc1ccccc1NC(=O)C(NCC1CCCCC1)c1ccccc1 (centres unmarked),16.9
21,COc1cc(/C=N\NC(=O)c2ccc(C)nc2)ccc1OC(=O)c1cccc(F)c1,-8.51
22,O=C(NC1CCCCC1)c1cc(-c2ccc(O)cc2)on1,0.886
23,COc1ccc(CCC(=O)NCc2cn3ccsc3n2)cc1,13

row,Structure (SMILES),"hERG current change (%, negative = inhibition) at 10uM [%]"
1,CC(C)C(NC(=O)C1CCC(C(C)(C)C)CC1)C(=O)NCCc1ccc(S(N)(=O)=O)cc1 (centres unmarked),14.1
2,COc1ccc(CCNC(=O)COC(=O)/C=C/c2ccc(OCC#N)c(OC)c2)cc1OC,-17.1
3,CC(=O)Nc1cccc(C(=O)OC(C)C(=O)NC(=O)NC2CCCCC2)c1 (centres unmarked),3.89
4,O=C(CCCN1C(=O)CSc2ncccc21)N1CCN(Cc2ccccc2)CC1,6.42
5,COc1ccc(CNS(=O)(=O)c2cc(Br)cc3c2N(C(C)=O)C(C)C3)cc1 (centres unmarked),-40.9
6,COc1cc(NC(=O)C/C(C)=N/NC(=O)C2CCCCC2)c(OC)cc1Cl,9.28
7,C=CCN(CC=C)C(=O)C1CC(=O)N(c2ccc(Br)cc2)C1 (centres unmarked),-59.2
8,Cc1ccccc1CC1(CO)CCCN(C(=O)c2ccccc2Cl)C1 (centres unmarked),-81.5
9,O=C(Nc1ccccc1)/C(=C/c1cccc(Br)c1)NC(=O)c1ccco1,5.35
10,COc1ccc(-c2[nH]ncc2CN(C)Cc2cccnc2)c(F)c1,-1.66
11,COC(=O)c1ccccc1N1CCS(=O)(=O)CC1,18.3
12,CCOC(=O)c1nc(C)sc1-c1ccnn1S(=O)(=O)c1ccccc1C(F)(F)F,-25.1
13,O=C(c1ccc(Br)cc1)c1cc([N+](=O)[O-])ccc1N1CCOCC1,-30.7
14,COc1ccc(C(Sc2ccccc2)c2ccccc2)cc1OC (centres unmarked),7.26
15,CCN(CC)CCN(C(=O)c1cc2ccccc2cc1OC)c1nc2ccc(OC)cc2s1.Cl,-13.4
16,CCOP(=O)(OCC)C(NC(=O)c1ccc(OC)c(OC)c1)c1ccccc1 (centres unmarked),9.71
17,O=C(Nc1ccccc1)c1ccc[n+](Cc2ccc([N+](=O)[O-])cc2)c1.[Br-],-4.25
18,Cc1nnc(C)c2c(C)n(-c3ccc(Cl)c(N)c3)c(C)c12,-45
19,C=CCc1ccc(OCCCCN2CC(C)CC(C)C2)c(OC)c1.O=C(O)C(=O)O (centres unmarked),-67
20,O=c1c2ccccc2nc(-c2ccc(Cl)cc2)n1C1CCS(=O)(=O)C1 (centres unmarked),-2.23
21,Cc1ccccc1CNC(=O)C1CCC(=O)N(Cc2cccc(F)c2)C1 (centres unmarked),-8.38
22,CCCCN(CCCNC(=O)C1CCN(S(=O)(=O)N2CCOCC2)CC1)c1ccccc1,-48.8
23,Cc1ccc(N2CC(C(=O)Nc3ccccc3C(=O)NC3CCCCC3)CC2=O)cc1C (centres unmarked),-17.9
